# Laboratory results as given in PubChem BioAssay AID1159580 (chemical genetic matrix, 2015).
# Hit rate of the full screen: of about 5,500 compounds, about 2,000 (36%) were called active. Another 18% or so got no clear call; they are omitted. Some of the results follow. A number with no mark means an inactive call. Rule as the data show it: active = normalized growth mostly below about 0.91 (no sharp cut-off); inconclusive = no clear call, values can overlap the other calls; inactive = mostly above about 0.92.
# Test: chemical genetic growth profiling, strain panel (AID 1159580);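 also: tested at 20 µM; growth read once vehicle control cultures reached saturation at 30 °C; 1 = growth at the plate median or of vehicle wells; lower values mean less growth of the strain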
# Conditions: S. cerevisiae deletion strains, growth OD
compound,measurement,setting,value
CCCN1CCC[C@@H]2Cc3[nH]ncc3C[C@H]21,normalized growth,"locus YAL013W, strain DEP1, hits give low values",0.989
same,normalized growth,"locus YAL040C, strain CLN3, hits give low values",1.02
same,normalized growth,"locus YCL061C, strain MRC1 (second series), hits give low values",1
same,normalized growth,"locus YDR363W, strain ESC2, hits give low values",1.01
same,normalized growth,"locus YER002W, strain NOP16, hits give low values",1.01
same,normalized growth,"locus YMR263W, strain SAP30, hits give low values",0.994
same,normalized growth,"locus YMR307W, strain GAS1, hits give low values",0.985
same,normalized growth,"locus YNL128W, strain TEP1, hits give low values",1.02
same,normalized growth,"locus YNL175C, strain NOP13, hits give low values",1
same,normalized growth,"locus YNL197C, strain WHI3, hits give low values",1.02
same,normalized growth,"locus YNL224C, strain SQS1, hits give low values",1.01
same,normalized growth,"locus YNL322C, strain KRE1, hits give low values",1.01
same,normalized growth,"locus YOR083W, strain WHI5 (second series), hits give low values",1.02
O=C(Oc1ccc2ccccc2c1C1SCCS1)c1ccc([N+](=O)[O-])o1,normalized growth,"locus YAR019C, strain CDC15, hits give low values",0.952
same,normalized growth,"locus YBL105C, strain PKC1, hits give low values",0.958
same,normalized growth,"locus YBR135W, strain CKS1, hits give low values",0.966
same,normalized growth,"locus YBR136W, strain MEC1, hits give low values",0.957
same,normalized growth,"locus YBR160W, strain CDC28, hits give low values",0.947
same,normalized growth,"locus YDL017W, strain CDC7, hits give low values",0.958
same,normalized growth,"locus YDL028C, strain MPS1, hits give low values",0.942
same,normalized growth,"locus YDL101C, strain DUN1, hits give low values",0.943
same,normalized growth,"locus YDL108W, strain KIN28, hits give low values",0.955
same,normalized growth,"locus YDL132W, strain cdc53, hits give low values",0.973
same,normalized growth,"locus YDL214C, strain PRR2, hits give low values",0.912
same,normalized growth,"locus YDR052C, strain DBF4, hits give low values",0.973
same,normalized growth,"locus YDR054C, strain cdc34, hits give low values",0.97
same,normalized growth,"locus YDR226W, strain ADK1, hits give low values",0.933
same,normalized growth,"locus YDR477W, strain SNF1, hits give low values",0.901
same,normalized growth,"locus YER123W, strain YCK3, hits give low values",0.907
same,normalized growth,"locus YER133W, strain GLC7, hits give low values",0.953
same,normalized growth,"locus YFL009W, strain cdc4, hits give low values",0.964
same,normalized growth,"locus YFL029C, strain CAK1, hits give low values",0.948
same,normalized growth,"locus YFR003C, strain YPI1, hits give low values",0.957
same,normalized growth,"locus YFR019W, strain FAB1, hits give low values",0.923
same,normalized growth,"locus YFR028C, strain CDC14, hits give low values",0.946
same,normalized growth,"locus YGR040W, strain KSS1, hits give low values",0.919
same,normalized growth,"locus YGR052W, strain FMP48, hits give low values",0.966
same,normalized growth,"locus YGR092W, strain DBF2, hits give low values",0.86
same,normalized growth,"locus YHR030C, strain SLT2, hits give low values",0.698 (active)
same,normalized growth,"locus YHR079C, strain IRE1, hits give low values",0.89
same,normalized growth,"locus YHR082C, strain KSP1, hits give low values",0.936
same,normalized growth,"locus YHR205W, strain SCH9, hits give low values",0.768
same,normalized growth,"locus YIL147C, strain SLN1, hits give low values",0.93
same,normalized growth,"locus YJL095W, strain BCK1, hits give low values",0.855
same,normalized growth,"locus YJL128C, strain PBS2, hits give low values",0.842
same,normalized growth,"locus YJL157C, strain FAR1, hits give low values",0.92
same,normalized growth,"locus YJR016C, strain ILV3, hits give low values",0.958
same,normalized growth,"locus YJR066W, strain TOR1 (second series), hits give low values",0.919
same,normalized growth,"locus YJR066W, strain TOR1, hits give low values",0.879
same,normalized growth,"locus YKL048C, strain ELM1, hits give low values",0.925
same,normalized growth,"locus YKL067W, strain YNK1, hits give low values",0.909
same,normalized growth,"locus YKL101W, strain HSL1, hits give low values",0.894
same,normalized growth,"locus YKL193C, strain SDS22, hits give low values",0.952
same,normalized growth,"locus YKL203C, strain TOR2, hits give low values",1.02
same,normalized growth,"locus YLR113W, strain HOG1, hits give low values",0.702 (active)
same,normalized growth,"locus YLR133W, strain CKI1, hits give low values",0.919
same,normalized growth,"locus YLR403W, strain SFP1, hits give low values",0.919
same,normalized growth,"locus YML070W, strain DAK1, hits give low values",0.907
same,normalized growth,"locus YMR001C, strain CDC5, hits give low values",0.94
same,normalized growth,"locus YMR205C, strain PFK2 (second series), hits give low values",0.938
same,normalized growth,"locus YMR277W, strain FCP1, hits give low values",0.937
same,normalized growth,"locus YNL006W, strain LST8, hits give low values",0.955
same,normalized growth,"locus YNL020C, strain ARK1, hits give low values",0.917
same,normalized growth,"locus YNL161W, strain CBK1, hits give low values",0.957
same,normalized growth,"locus YNL183C, strain NPR1, hits give low values",0.951
same,normalized growth,"locus YNL207W, strain RIO2, hits give low values",0.963
same,normalized growth,"locus YNL222W, strain SSU72, hits give low values",0.939
same,normalized growth,"locus YNL307C, strain MCK1 (second series), hits give low values",0.901
same,normalized growth,"locus YOL078W, strain AVO1, hits give low values",0.962
same,normalized growth,"locus YOL136C, strain PFK27, hits give low values",0.886
same,normalized growth,"locus YOR061W, strain CKA2, hits give low values",0.921
same,normalized growth,"locus YOR119C, strain RIO1, hits give low values",0.973
same,normalized growth,"locus YOR231W, strain MKK1, hits give low values",0.878
same,normalized growth,"locus YOR329C, strain SCD5, hits give low values",0.957
same,normalized growth,"locus YPL031C, strain PHO85, hits give low values",0.917
same,normalized growth,"locus YPL153C, strain RAD53, hits give low values",0.909
same,normalized growth,"locus YPL204W, strain HRR25, hits give low values",0.906
same,normalized growth,"locus YPL209C, strain IPL1, hits give low values",0.964
same,normalized growth,"locus YPL256C, strain CLN2, hits give low values",0.807 (active)
same,normalized growth,"locus YPR025C, strain CCL1, hits give low values",0.961
same,normalized growth,"locus YPR106W, strain ISR1, hits give low values",0.939
same,normalized growth,"locus YPR111W, strain DBF20, hits give low values",0.913
same,normalized growth,"strain NNK1, hits give low values",0.941
same,normalized growth,"strain TSCII, hits give low values",0.954
